Measurements as given in PubChem BioAssay (NCATS).
Results filed as inconclusive are left out. Entries that show only a call come without a potency. Calls of active or inactive are those of the source. Calls come from the whole dose curve; as a rule, active = well fitted curve in the direction sought with a large enough effect; inconclusive = small, poorly fitted or top-dose-only effect, or another doubt; inactive = no such curve, though single readings can be large; an effect the other way counts as inactive or inconclusive.

Key:
[1] = qHTS for Inhibitors of Plasmodium falciparum (DD2) proliferation (AID 504314);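 note: parasite DNA measured by SYBR Green fluorescence after red cell lysis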
How it was run: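 Infected RBCs, 0.3% parasitemia, 2.5% Hct; compound 72 h, 37C/5% CO2; lyse + SYBR Green I, RT overnight, dark; read ex485/em535; normalize to DMSO and artemisinin 0.29 uM.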

[2] = qHTS for Inhibitors of Plasmodium falciparum (7G8) proliferation (AID 504316); note: nearly all actives have a fitted effect of over 65% in size; note: potency is the fitted concentration of half-maximal effect
How it was run: (§1)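 Erythrocytes infected with P. falciparum line (0.3% parasitemia, 2.5% hematocrit final) incubated with compounds 72 h at 37 °C, 5% CO2; SYBR Green lysis buffer added, fluorescence read next day. Normalized to 0.29 uM artemisinin and DMSO.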

[3] = qHTS for Inhibitors of Plasmodium falciparum (CP250) proliferation (AID 504320)
How it was run: as §1

[4] = qHTS for Inhibitors of Plasmodium falciparum (HB3) proliferation (AID 504318); note: nearly all actives have a fitted effect of over 60% in size
How it was run: as §1

SMILES	Potency [1]	Potency [2]	Potency [3]	Potency [4]
COc1ccc(-c2nc3c(c4c2C[C@H](c2ccccc2)OC4)CN(S(=O)(=O)c2ccc(C#N)cc2)CC3)c(C)c1	inactive	1510 nM (active)	inactive	
COC(=O)C(C(=O)OC)C1c2ccccc2C=C(C)N1C(=O)OC (centres undefined)	inactive	inactive	inactive	inactive
COC(=O)CC1c2ccccc2C=C(/C=C/c2ccc3c(c2)OCO3)N1C(=O)OC (centres undefined)	inactive		inactive	inactive
COC(=O)N1C(/C=C/c2ccc3c(c2)OCO3)=Cc2ccccc2C1CC(C)=O (centres undefined)	inactive	2690 nM (active)	inactive	
CCOC(=O)CCCNC(=O)N1CCc2nc(COc3ccccc3)c3c(c2C1)CO[C@@H](C)C3	inactive	1510 nM (active)	inactive	
CC=Cc1cc2ccccc2c2c(C(=O)OC)c(C(=O)OC)c(C(=O)OC)n12	inactive	inactive	inactive	
COC(=O)CCC(=O)OC1(C)C(=O)C2=CN(c3ccc(OC)cc3)C(c3ccc(OC)cc3)=CC2=C(Br)C1=O (centres undefined)	inactive		inactive	inactive
COC(=O)[C@H]1[C@@H](C)N(CCc2cc(OC)c(OC)c(OC)c2)C(=O)N[C@H]1c1ccccc1	inactive		inactive	inactive
O=C(NS(=O)(=O)c1ccc(F)cc1)O[C@@H]1C(=O)c2cc(Br)ccc2O[C@H]1c1ccc2c(c1)OCO2	inactive	inactive	inactive	
COC(=O)c1ccccc1S(=O)(=O)N1CCc2nc(-c3ccccc3)c3c(c2C1)CO[C@@H](C)C3	inactive	inactive	inactive	
COC(=O)[C@@H]1[C@@H](C)N(CCc2cc(OC)c(OC)c(OC)c2)C(=O)N[C@H]1c1ccccc1	inactive		inactive	inactive
